Assay [1] deals with Serine/threonine-protein kinase MRCK alpha (Homo sapiens) (UniProt Q5VT25). Conditions: at 0.1 µM.
Assay [2] has the same target. Conditions: at 1 µM.
For assay [3], the target named is Serine/threonine-protein kinase MRCK beta (Homo sapiens) (UniProt Q9Y5S2). Particulars: at 0.1 µM.
Assay [4] shares this target. Conditions: at 1 µM.
Assay [5] concerns the target Ribosomal protein S6 kinase alpha-5 (Homo sapiens) (UniProt O75582). Conditions: at 0.1 µM.
For assay [6] the target is unchanged. Conditions: at 1 µM.
Assay [7] addresses Ribosomal protein S6 kinase alpha-4 (Homo sapiens) (UniProt O75676). Conditions: at 0.1 µM.
Assay [8] shares this target. Particulars: at 1 µM.
Assay [9] has as its target Ribosomal protein S6 kinase beta-1 (Homo sapiens) (UniProt P23443). Conditions: at 0.1 µM.
The target is the same in assay [10]. Conditions: at 1 µM.
Assay [11] addresses T1, 3-phosphoinositide-dependent protein kinase 1 (Homo sapiens) (UniProt O15530).
T1 sequence (whole entry): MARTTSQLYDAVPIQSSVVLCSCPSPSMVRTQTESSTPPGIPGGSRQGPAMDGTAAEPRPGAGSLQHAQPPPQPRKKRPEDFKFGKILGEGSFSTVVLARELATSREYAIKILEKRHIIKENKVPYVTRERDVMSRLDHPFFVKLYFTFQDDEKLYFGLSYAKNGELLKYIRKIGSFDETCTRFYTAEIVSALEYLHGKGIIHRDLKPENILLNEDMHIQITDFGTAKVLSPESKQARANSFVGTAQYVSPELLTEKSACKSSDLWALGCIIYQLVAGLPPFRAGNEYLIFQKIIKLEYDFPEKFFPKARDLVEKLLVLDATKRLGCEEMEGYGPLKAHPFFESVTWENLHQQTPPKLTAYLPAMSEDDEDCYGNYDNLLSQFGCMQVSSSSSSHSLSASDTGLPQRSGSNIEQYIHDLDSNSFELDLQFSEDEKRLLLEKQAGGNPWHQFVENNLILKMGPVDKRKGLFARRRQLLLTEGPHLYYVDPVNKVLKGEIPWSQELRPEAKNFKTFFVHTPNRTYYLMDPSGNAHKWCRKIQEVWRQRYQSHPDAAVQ
Conditions: at 0.1 µM.

Assay [12] has as its target cAMP-dependent protein kinase catalytic subunit alpha (Homo sapiens) (UniProt P17612). Conditions: at 0.1 µM.
For assay [13] the target is unchanged. Particulars: at 1 µM.
Assay [14] deals with Protein kinase C alpha type (Homo sapiens) (UniProt P17252). Conditions: at 0.1 µM.
For assay [15] the target is unchanged. Particulars: at 1 µM.
Assay [16] has as its target Protein kinase C beta type (Homo sapiens) (UniProt P05771). Particulars: at 0.1 µM.
The target is the same in assay [17]. Particulars: at 1 µM.
Assay [18] deals with Protein kinase C eta type (Homo sapiens) (UniProt P24723). Particulars: at 0.1 µM.
Assay [19] shares this target. Particulars: at 1 µM.
For assay [20], the target named is Protein kinase C gamma type (Homo sapiens) (UniProt P05129). Particulars: at 0.1 µM.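 Note: values are mean percent inhibition of PKC gamma.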

Molecules are shown by their SMILES.

Sequence of Ribosomal protein S6 kinase alpha-5 (Homo sapiens) (O75582 whole entry, looked up): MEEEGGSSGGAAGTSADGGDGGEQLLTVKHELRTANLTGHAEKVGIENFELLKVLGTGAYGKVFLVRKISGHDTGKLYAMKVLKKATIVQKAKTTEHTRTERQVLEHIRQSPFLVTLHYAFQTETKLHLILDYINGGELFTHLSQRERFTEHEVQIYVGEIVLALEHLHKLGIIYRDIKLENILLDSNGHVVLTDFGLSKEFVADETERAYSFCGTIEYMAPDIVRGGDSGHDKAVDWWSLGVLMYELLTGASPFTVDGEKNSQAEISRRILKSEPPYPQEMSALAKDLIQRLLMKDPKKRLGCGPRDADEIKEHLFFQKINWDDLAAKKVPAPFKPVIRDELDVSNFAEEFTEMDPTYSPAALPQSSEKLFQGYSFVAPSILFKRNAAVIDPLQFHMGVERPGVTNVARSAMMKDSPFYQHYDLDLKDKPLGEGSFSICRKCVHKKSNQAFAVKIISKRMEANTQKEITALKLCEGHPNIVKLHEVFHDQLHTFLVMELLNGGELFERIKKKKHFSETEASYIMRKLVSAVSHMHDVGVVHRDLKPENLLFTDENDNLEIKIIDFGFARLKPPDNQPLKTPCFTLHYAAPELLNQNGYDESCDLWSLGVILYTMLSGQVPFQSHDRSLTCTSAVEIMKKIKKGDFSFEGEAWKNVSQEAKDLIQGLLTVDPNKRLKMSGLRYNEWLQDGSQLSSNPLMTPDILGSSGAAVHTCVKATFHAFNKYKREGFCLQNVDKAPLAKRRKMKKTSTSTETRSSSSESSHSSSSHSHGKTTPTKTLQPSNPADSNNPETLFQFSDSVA
Sequence of Protein kinase C eta type (Homo sapiens) (P24723 whole entry): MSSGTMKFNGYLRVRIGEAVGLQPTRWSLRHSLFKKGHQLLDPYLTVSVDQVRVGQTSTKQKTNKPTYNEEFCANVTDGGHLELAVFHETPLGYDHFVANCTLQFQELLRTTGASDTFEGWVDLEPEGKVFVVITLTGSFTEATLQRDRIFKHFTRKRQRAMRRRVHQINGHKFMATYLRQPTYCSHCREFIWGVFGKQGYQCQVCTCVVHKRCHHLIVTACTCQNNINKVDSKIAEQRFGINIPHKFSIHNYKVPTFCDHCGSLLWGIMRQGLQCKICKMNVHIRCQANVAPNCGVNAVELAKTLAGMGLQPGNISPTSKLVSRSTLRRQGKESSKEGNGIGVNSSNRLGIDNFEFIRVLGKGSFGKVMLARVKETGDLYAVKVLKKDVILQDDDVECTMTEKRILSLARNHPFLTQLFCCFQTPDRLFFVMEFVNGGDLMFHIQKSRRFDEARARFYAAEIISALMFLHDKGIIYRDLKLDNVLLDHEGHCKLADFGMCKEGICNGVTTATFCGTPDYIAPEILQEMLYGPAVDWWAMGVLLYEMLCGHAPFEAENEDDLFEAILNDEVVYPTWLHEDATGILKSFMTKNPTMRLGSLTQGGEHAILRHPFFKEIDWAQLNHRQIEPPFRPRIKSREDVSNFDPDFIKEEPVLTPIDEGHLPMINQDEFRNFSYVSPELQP
Sequence of Serine/threonine-protein kinase MRCK alpha (Homo sapiens) (Q5VT25 whole entry): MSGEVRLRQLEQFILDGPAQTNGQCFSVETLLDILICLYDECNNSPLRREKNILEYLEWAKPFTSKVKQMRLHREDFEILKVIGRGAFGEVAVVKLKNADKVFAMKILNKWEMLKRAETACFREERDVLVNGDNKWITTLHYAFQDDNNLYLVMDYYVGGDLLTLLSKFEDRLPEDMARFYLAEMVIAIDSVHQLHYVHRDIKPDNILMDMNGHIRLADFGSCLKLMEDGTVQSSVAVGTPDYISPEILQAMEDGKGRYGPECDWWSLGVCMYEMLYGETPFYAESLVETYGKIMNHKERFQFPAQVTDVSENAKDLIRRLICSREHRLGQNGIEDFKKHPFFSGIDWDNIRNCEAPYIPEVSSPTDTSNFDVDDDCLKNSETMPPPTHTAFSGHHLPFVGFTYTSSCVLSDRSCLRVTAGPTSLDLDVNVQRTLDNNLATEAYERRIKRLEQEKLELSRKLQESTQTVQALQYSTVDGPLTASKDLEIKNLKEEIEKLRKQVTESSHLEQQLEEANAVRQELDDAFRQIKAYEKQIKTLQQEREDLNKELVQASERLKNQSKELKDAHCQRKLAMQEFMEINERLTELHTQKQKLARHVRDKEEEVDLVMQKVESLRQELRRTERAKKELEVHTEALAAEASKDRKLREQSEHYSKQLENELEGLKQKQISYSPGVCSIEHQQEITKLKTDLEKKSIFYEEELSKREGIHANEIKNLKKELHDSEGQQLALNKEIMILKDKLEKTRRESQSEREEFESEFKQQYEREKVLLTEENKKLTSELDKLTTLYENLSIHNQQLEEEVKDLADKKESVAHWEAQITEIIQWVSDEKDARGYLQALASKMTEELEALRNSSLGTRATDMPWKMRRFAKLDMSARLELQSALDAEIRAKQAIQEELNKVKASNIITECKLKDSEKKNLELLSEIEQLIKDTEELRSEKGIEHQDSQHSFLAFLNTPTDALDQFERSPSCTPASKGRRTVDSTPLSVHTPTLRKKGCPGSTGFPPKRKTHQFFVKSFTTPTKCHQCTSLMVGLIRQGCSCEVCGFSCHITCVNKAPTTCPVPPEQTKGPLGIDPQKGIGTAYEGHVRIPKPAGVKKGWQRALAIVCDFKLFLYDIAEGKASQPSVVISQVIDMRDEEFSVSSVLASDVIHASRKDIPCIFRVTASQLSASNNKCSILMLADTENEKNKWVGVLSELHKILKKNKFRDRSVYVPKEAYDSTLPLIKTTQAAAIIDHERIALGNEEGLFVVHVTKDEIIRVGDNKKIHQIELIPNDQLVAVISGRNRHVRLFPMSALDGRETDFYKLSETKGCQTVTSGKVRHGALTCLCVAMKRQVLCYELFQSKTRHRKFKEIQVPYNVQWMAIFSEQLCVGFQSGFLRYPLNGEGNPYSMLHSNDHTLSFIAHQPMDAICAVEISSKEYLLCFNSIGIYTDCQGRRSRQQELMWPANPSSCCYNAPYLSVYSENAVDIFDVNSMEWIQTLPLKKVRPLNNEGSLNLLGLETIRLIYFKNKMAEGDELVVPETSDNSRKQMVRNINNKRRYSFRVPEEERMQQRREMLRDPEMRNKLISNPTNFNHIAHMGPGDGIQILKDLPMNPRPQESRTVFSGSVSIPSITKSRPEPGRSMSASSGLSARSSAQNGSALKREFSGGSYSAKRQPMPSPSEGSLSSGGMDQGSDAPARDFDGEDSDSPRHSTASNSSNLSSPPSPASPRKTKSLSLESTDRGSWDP

On to `COc1ccc(COc2ccc(Cc3cnc(N)nc3N)cc2OC)cc1`, for which the inhibition – broadly, the relative decrease from the control value, in per cent – in [1] is 1.99%; in assay [2], -0.63%; in [3] it was 3.11%; in [4], 3.93%; in assay [5], 8.75%; in assay [6], 5.97%. For the same compound, the inhibition in [7] is 1.99%; in [8], 1.84%; in assay [9], 1.54%; in assay [10], 0.73%; in [11] it was 1.69%; in assay [12], 4.69%. Also, the inhibition in [13] came out at 1.52%; in [14], 1.05%; in [15], 1.13%; in assay [16], 3.26%; in assay [17], 2.56%; in [18] it was 1.31%. Besides, the values for the inhibition in assay [19] and in assay [20] were -0.03% and 2.11%, respectively.
`COc1cc2ncn(-c3cc(OCc4ccccc4C(F)(F)F)c(C(N)=O)s3)c2cc1OC`: the inhibition in assay [1] is -5.9%; in [2] it was -3.27%; in assay [3], -0.23%; in assay [4] it was -0.14%; in assay [5], 1.71%; in assay [6], 1.02%. For the same compound, the inhibition in assay [7] was 2.52%; in assay [8] it was 5.14%; in assay [9], 1.44%; in [10], 3.22%; in assay [11], 0.58%; in [12], -1.97%. In addition, the inhibition in assay [13] is -1.35%; in [14], -3.16%; in assay [15] it was -2.48%; in [16] it was 0.23%; in [17], 0.89%; in assay [18], 5.48%. Also, the inhibition was 5.95% in [19] and -1.78% in [20].
With `Nc1nc(-c2ccc3c(c2)C(=Cc2cc(Br)c(O)c(Br)c2)C(=O)N3)cs1`, the inhibition is -0.3% in assay [1]; -1.5% in assay [2]; 0.42% in assay [3]; 0.83% in [4]; -1.16% in [5]; 0.13% in [6]. Moreover, the inhibition in [7] was -1.47%; in [8], -0.48%; in assay [9], -1.65%; in assay [10] it was 1.12%; in [11], -1.98%; in assay [12], -0.95%. For the same compound, the inhibition in assay [13] is -0.7%; in assay [14] it was -0.01%; in assay [15] it was 1.51%; in assay [16] it was 0.67%; in assay [17], 0.52%; in [18], -1.62%. For the same compound, the inhibition in assay [19] was -1.96%; in [20], -2.56%.
Consider `Cc1cccc(-c2n[nH]cc2-c2ccc3ncccc3n2)n1`, for which the inhibition in assay [1] is 0.34%; in assay [2], 0.69%; in assay [3] it was 0.87%; in assay [4], 1.36%; in [5], 0.79%; in assay [6], 0.35%. Besides, the inhibition was 1.84% in assay [7]; 0.64% in [8]; 0.55% in [9]; -0.68% in [10]; 1.02% in assay [11]; 1.12% in [12]. The inhibition is 1.28% in assay [13]; 0.19% in assay [14]; -0.46% in [15]; 0.17% in [16]; 0.39% in [17]; -0.08% in [18]. The inhibition in assay [19] is 2.61%; in assay [20], -0.61%.
As for `COc1cc2ncn(-c3cc(O[C@@H](C)c4ccccc4Cl)c(C(N)=O)s3)c2cc1OC`, the inhibition in assay [1] was 1.42%; in assay [2], 0.91%; in [3], 0.43%; in assay [4] it was 3.35%; in assay [5], 11.4%; in [6], 11.6%. In addition, the inhibition in assay [7] is 4.79%; in assay [8], 5.46%; in assay [9] it was 0.94%; in assay [10], 2.16%; in assay [11], 0.82%; in [12] it was 4.37%. Besides, the inhibition came out at 4.38% in [13]; 1.75% in [14]; 3.87% in assay [15]; 3.42% in assay [16]; 4.55% in assay [17]; 5.28% in [18]. The inhibition in assay [19] worked out at 3.1%; in assay [20] it was 3.01%.
Turning to `Nc1ncnc2occ(-c3ccc(NC(=O)Nc4cc(C(F)(F)F)cc(C(F)(F)F)c4)cc3)c12`, the inhibition in assay [1] is -0.38%; in assay [2] it was -1.97%; in assay [3], 0.11%; in [4], 1.52%; in assay [5], 3.6%; in assay [6], 25.2%. In addition, the inhibition in assay [7] is -0.06%; in assay [8] it was 20.1%; in assay [9] it was 17%; in assay [10] it was 65.8%; in assay [11], 1.59%; in assay [12] it was 0.91%. Besides, the inhibition in [13] is 0.7%; in assay [14], 0.06%; in assay [15], 0.45%; in [16], -0.8%; in assay [17], -1.24%; in assay [18], 1.47%. Further, the inhibition in [19] is -0.03%; in assay [20], 3.16%.
For `COc1cccc(-n2ncc3c(N/N=C/c4cccc(F)c4)ncnc32)c1`, the inhibition is 0.1% in assay [1]; -0.68% in [2]; 1.2% in assay [3]; 0.38% in assay [4]; 0.41% in assay [5]; -0.25% in [6]. Also, the inhibition was 2.4% in assay [7]; 2.89% in assay [8]; 0.65% in assay [9]; 2.01% in [10]; 1.33% in assay [11]; -1.81% in [12]. Further, the inhibition in [13] was -1.91%; in assay [14], -3.02%; in assay [15], -2.41%; in [16] it was 0.85%; in assay [17], 1.36%; in assay [18] it was 0.06%. Moreover, the figures for the inhibition in assay [19] and in assay [20] were 3.37% and 2.4%, respectively.
As for `CS(=O)(=O)CCNCc1nc(-c2ccc3ncnc(Nc4ccc(F)c(Cl)c4)c3c2)cs1`, the inhibition in assay [1] is 1.82%; in assay [2] it was 3.22%; in assay [3] it was -0.31%; in assay [4], -0.48%; in [5], 1.46%; in assay [6], 6.15%. In addition, the inhibition in assay [7] was 1.32%; in assay [8], 1.96%; in assay [9], -0.63%; in [10], 1.77%; in [11], 1.98%; in [12] it was 1.17%. For the same compound, the inhibition in assay [13] came to 1.29%; in assay [14], 0.29%; in assay [15], 0.92%; in assay [16], 1.56%; in [17], 2.07%; in [18] it was 1.59%. The inhibition worked out at 3.26% in assay [19] and 2.71% in assay [20].
On to `CC(C)=Cc1cccc2c1/C(=N/Nc1ccc(S(N)(=O)=O)cc1)C(=O)N2`, for which the inhibition in assay [1] is 1.91%; in [2], 3.43%; in assay [3], -0.74%; in assay [4], 0.5%; in [5], 7.7%; in assay [6], 11.4%. For the same compound, the inhibition in assay [7] turned out to be 2.65%; in [8] it was 15.9%; in [9] it was 1.06%; in assay [10], 5.23%; in [11], 10.4%; in [12], 0.47%. Further, the inhibition in [13] came to 3.74%; in assay [14], 0.96%; in assay [15] it was 1.29%; in assay [16], 0.26%; in assay [17] it was 1.55%; in [18], 0.51%. Moreover, the figures for the inhibition in assay [19] and in [20] were 2.14% and 1.44%, respectively.
On to `NS(=O)(=O)c1ccc(N/N=C2\C(=O)Nc3ccc(C(=O)NCCc4c[nH]cn4)cc32)cc1`, for which the inhibition in [1] is -0.15%; in [2] it was 2.43%; in assay [3], 1.24%; in [4], 2.13%; in [5], 4.49%; in [6] it was 5.44%. For the same compound, the inhibition was found to be 4.34% in assay [7]; 18.7% in assay [8]; 2.49% in assay [9]; 8.75% in [10]; 14.2% in assay [11]; 2.18% in assay [12]. Also, the inhibition was 7.07% in [13]; 1.52% in assay [14]; 5.32% in assay [15]; 1.16% in assay [16]; -0.4% in assay [17]; 5.07% in assay [18]. Besides, the inhibition in [19] came out at 2.38%; in assay [20], 0.92%.

Source of the values: ChEMBL document CHEMBL1961873, “Compounds: GSK PKIS; Assays: Nanosyn kinase panel” (2012).
